# Experimental data: PubChem BioAssay (NCI)
# This is part of a sample that, as a whole, favours compounds with a hit. Of some 79,000 tested, about 15% had one in any assay. A number with no mark means an inactive call. Active and inactive are the calls of the source. Rule as the data show it: active = growth inhibition above about 70%; inactive = the rest.
# Assay: NCI Yeast Anticancer Drug Screen. Data for the mlh1 strain (AID 171);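 also: 0% = growth of vehicle-treated control cultures of the same strain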
# Settings: S. cerevisiae mlh1 strain growth inhibition, active compounds read high
# Description: Growth inhibition of yeast strains with defined genetic alterations is measured as a screen for potential anti-cancer activity. Selected strains with alterations in DNA damage repair or cell cycle control were exposed to compounds and growth inhibition was measured relative to vehicle treated controls. The strain used in this assay is mlh1
SMILES,growth inhibition (at 1.2 µM),growth inhibition (at 3.7 µM),growth inhibition (at 11.0 µM),growth inhibition (at 33.0 µM),growth inhibition (at 100.0 µM)
COc1cc(/C=C2\NC(=O)N(/C=C3\C(=O)Oc4ccccc4C3=O)C2=O)ccc1O,-1%,0%,6%,82% (active),96% (active)
CCn1c(O)c(C=Nc2ccccc2)s/c1=N/Nc1nc(-c2ccccc2)cs1,-2%,3%,3%,4%,12%
O=[N+]([O-])c1cccc2nc3ccccc3c(NCCCn3ccnc3[N+](=O)[O-])c12,17%,33%,47%,75% (active),92% (active)
Cc1cc(O)c(C(C)C)cc1C1(c2cc(C(C)C)c(O)cc2C)OC(=O)c2ccccc21,5%,3%,3%,-24%,31%
O=C1c2ccccc2C(=O)N1CCCC(=O)n1cc(F)c(=O)[nH]c1=O,-20%,-18%,17%,59%,78% (active)
O=C(CSC(=S)N1CCCCC1)Nc1nc2c(s1)CCCC2,24%,19%,14%,43%,84% (active)
CCCC(=O)Oc1c(C)cc([N+](=O)[O-])cc1[N+](=O)[O-],2%,12%,99% (active),99% (active),99% (active)
CN(CCN(C)Cc1ccccc1)Cc1ccccc1,8%,4%,12%,23%,52%
